ERb SRC1 inh: blocks coactivator binding to human estrogen receptor beta | TR-FRET ER-beta LBD / SRC1-Cy5 peptide binding; receptor agonist-loaded with 1 µM estradiol | inhibition, % at 25.6 µM | AID 633 | Q92731 | 86,000 compounds, 1.3% hits;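 active = compounds whose percent inhibition of the receptor-coactivator binding signal exceeds about 50% in the single-dose screen, limit read from the data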;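 also: 0% = receptor plus peptide wells without compound and 100% = peptide-only wells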
Target sequence (Q92731 whole entry, looked up, the tested form may be a part): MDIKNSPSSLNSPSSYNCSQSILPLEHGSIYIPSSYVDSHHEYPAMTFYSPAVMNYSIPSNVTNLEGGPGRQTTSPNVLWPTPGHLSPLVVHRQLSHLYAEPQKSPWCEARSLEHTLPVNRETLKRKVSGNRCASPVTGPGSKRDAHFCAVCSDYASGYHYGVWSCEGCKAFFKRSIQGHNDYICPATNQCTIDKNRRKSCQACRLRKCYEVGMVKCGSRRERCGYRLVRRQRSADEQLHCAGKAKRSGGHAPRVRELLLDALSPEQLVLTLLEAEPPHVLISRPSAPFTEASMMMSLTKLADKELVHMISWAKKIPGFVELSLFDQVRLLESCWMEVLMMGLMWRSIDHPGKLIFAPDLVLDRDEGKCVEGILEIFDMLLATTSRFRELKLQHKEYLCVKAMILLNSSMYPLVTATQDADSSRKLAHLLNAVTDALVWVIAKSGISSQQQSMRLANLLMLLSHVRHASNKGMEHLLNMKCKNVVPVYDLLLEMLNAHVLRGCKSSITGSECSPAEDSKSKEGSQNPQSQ
ERa SRC1 inh: blocks coactivator binding to human estrogen receptor alpha | AID 629 | inhibition, % at 25.6 µM | P03372 | TR-FRET ER-alpha LBD / SRC-1 peptide, estradiol-bound | 86,000 compounds, 1.7% hits; in the data active = inhibition above about 50%;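 also: 0% = receptor plus peptide control and 100% = peptide only without receptor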
ERa SRC1 pot: enhances coactivator binding to human estrogen receptor alpha; P03372; TR-FRET ERalpha-LBD/SRC-Cy5 coactivator binding, 2 h; 100 = basal binding, no effect; coactivator binding (% of control), % at 25.6 µM; 86,000 compounds, 1.3% hits; in the data active = activity above about 200%;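 also: binding measured in presence of low estradiol as agonist stimulus; 0% = peptide alone without receptor and 100% = receptor with peptide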
MRP resist rev: reverses drug resistance mediated by MRP; 85,000 compounds, 0.04% hits; differential viability (reversal), % at 10 µM; H69AR cells + 2 uM doxorubicin, CellTiter-Glo, 72 h; AID 602;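 active = viability drop by adding the cancer drug above about 55%, with treated viability meeting a 40% cutoff, limit read from the data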;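 also: viability without doxorubicin minus viability with 2 µM doxorubicin for each compound; larger differential means the compound sensitizes cells more to doxorubicin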
Smad3 inh: Smad3 (human) transcription factor binding inhibition; inhibition, % at 25 µM; P84022; 88,000 compounds, 0.29% hits; TR-FRET Smad3/Dy647-FoxH1 peptide binding, europium anti-His;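 active = compounds that reduce the energy-transfer binding signal between the protein and its labelled peptide by more than half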;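 also: 0% = Smad3 plus labelled peptide maximal FRET and 100% = peptide-only background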
MRP-1 activ: activates MRP-1; H69AR cells + doxorubicin, viability rescue, CellTiter-Glo; viability increase, % at 10 µM; 140,000 compounds, 0.61% hits; AID 799;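 active = viability gain under doxorubicin at or above a set limit, the compound median plus 3 SD, cut at about 4.7% in these data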;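 also: MRP-1 overexpressing cells given doxorubicin 25 µM after compound pretreatment; 18-22 h compound pretreatment then 72 h with doxorubicin before readout; 0% = doxorubicin-only wells and 100% = vehicle-treated cells without doxorubicin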
* hit, by the source's call; · = not tested or not shown; [ ] = dose if it differs, or a comment. The list is not random: actives were taken first. Their share in the collection is about 2.9%.

SMILES	ERb SRC1 inh	ERa SRC1 inh	ERa SRC1 pot	MRP resist rev	Smad3 inh	MRP-1 activ
C=CCNc1nc(NCc2ccccc2)c(C#N)c2c1CN(C)CC2	3	-1	100	-11	-24	-4
Cc1ccc(CCNS(=O)(=O)c2cnc[nH]2)cc1	70*	10	123	-7	-9	0
Cn1c(=O)c2[nH]c(CCC(=O)O)nc2n(C)c1=O	·	·	·	·	-1	·
Cc1nc(OCc2ccccc2)c2sc3nc4c(cc3c2n1)COC(C)(C)C4	-5	-2	99	18	-10	6.1*
CC1(C)Cc2c(c(N3CCOCC3)nc3sc4c(=O)[nH]cnc4c23)CS1	55*[fluorescence artefact?]	30	83	-9	5	-4
N#Cc1c(NC(=O)CSc2nnc(-c3ccco3)n2-c2ccccc2)sc2c1CCC2	38	44	61	19	-2	-2
CCOC(=O)c1sc(NC(=O)CSc2nc3c(cc2C#N)CCCCC3)c(C#N)c1C	·	·	·	·	·	-2
Cc1ccccc1NC(=O)CC1(c2ccc(N(C)C)cc2)C(=O)c2ccccc2C1=O	·	·	·	·	·	-1
COC(=O)c1cc(NC2c3ncccc3C(=O)N2Cc2ccccc2)cc(C(=O)OC)c1 (centres undefined)	-9	-6	113	3	-7	1
Cc1cc(C)nc(NC2=NCCN2C(=O)Nc2ccc(Cl)c(Cl)c2)n1	14	-54	970*	-13	10	·
CCOC(=O)Cc1csc(SCC(=O)Nc2sc3c(c2C(N)=O)CCC3)n1	82*[fluorescence artefact?]	92*[fluorescence artefact?]	61	-7	4	-1
C#CCn1c(=NC(=O)c2ccc(Br)s2)sc2cc(NC(C)=O)ccc21	·	·	·	·	·	-1
c1ccc(Cn2nnc3c(NCc4ccc5c(c4)OCO5)nc(C4CC4)nc32)cc1	43	79*[fluorescence artefact?]	56	1	-11	-5
O=C(Nc1ccc2c(c1)OCO2)C1CCN(C(=O)CSc2ncnc3ccccc23)CC1	46	55*[fluorescence artefact?]	60	20	0	·
Clc1ccc(-c2nc(-c3ccccn3)no2)cc1Cl	17	27	265*	-5	-3	-6
Cn1c(C(=O)NCc2cccs2)cc2c(=O)n(C)c3ccccc3c21	7	-1	513*[fluorescence artefact?]	-6	30	0
Clc1ccc(Br)cc1-c1nc(-c2cccnc2)no1	27	38	207*[fluorescence artefact?]	3	10	·
O=C(Nc1ccn(C2CC(OC(=O)c3ccccc3)C(CO)O2)c(=O)n1)c1ccccc1 (centres undefined)	-9	-16	507*[fluorescence artefact?]	2	-2	-3
COc1cc(SC)ccc1C(=O)NCCOc1ccc(Cl)cc1	·	·	·	·	·	6.4*
CCCCOc1ccc(CSc2n[nH]c(C)n2)cc1	-4	-7	88	8	-3	0
C#CCOCCOCCOCCNc1nc(N2CCN(C(=O)Cn3cc(CC(C)O)nn3)CC2)nc(N2CCN(C(=O)[C@H](C)n3cc(CCCN=C(N)N)nn3)CC2)n1 (some centres undefined)	·	·	·	·	·	0
Cc1nc2sccn2c1-c1nc(-c2cc3ccccc3o2)cs1	28	61*	90	-6	-1	-1
COc1ccccc1NC(=O)Oc1ccc(NC(=O)c2ccco2)cc1	66*[fluorescence artefact?]	60*[fluorescence artefact?]	81	-6	9	-2
O=C(O)CCCC(=O)N1CCN(c2cccc(Cl)c2)CC1	-1	-10	331*[fluorescence artefact?]	7	22	0
CCOc1ccc2c(c1)n([O-])c1c([n+]2=O)CCCC1	3	2	149	1	-4	-6
SMILES	ERb SRC1 inh	ERa SRC1 inh	ERa SRC1 pot	MRP resist rev	Smad3 inh	MRP-1 activ
O=C(O)CCNc1ncnc2nc[nH]c12	·	·	·	·	8	·
O=c1cc(-c2ccco2)oc2c1ccc1ccccc12	52*[fluorescence artefact?]	51*[fluorescence artefact?]	327*	-3	1	-3
COc1cccc(C(=O)N2CCN(c3ncccn3)CC2)c1	-1	-2	110	-3	-5	-1
CCc1ccccc1NC(=O)/C(=C/c1ccco1)c1ccccc1	-2	5	82	13	81*[fluorescence artefact?]	-4
C[C@H](CC(=O)O)C(C(=O)O)C(=O)O	·	·	·	·	-3	·
Cc1nn(C)c(C)c1NC(=O)CSc1nc(Cc2ccccc2)nc2c1cnn2-c1ccccc1	56*[fluorescence artefact?]	82*[fluorescence artefact?]	141	2	2	·
O=C(OC(C(=O)NCC1CCCO1)c1ccc(F)cc1)c1cccs1 (centres undefined)	·	·	·	·	·	-1
O=C(O)CN(CCN(CC(=O)O)CC(=O)O)CC(=O)O.[Cu+2]	·	·	·	·	23	·
COc1cc(NC(=O)c2cccs2)c(C(=O)OCC(=O)c2cc(C)n(-c3ccc(F)cc3)c2C)cc1OC	·	·	·	·	·	-2
CC(C)(C)NC(=O)c1cccc(NC(=O)c2ccc(NC(=O)c3ccco3)cc2)c1	6	11	95	-13	8	-4
COC(=O)c1[nH]c2ccc(C)cc2c1NC(=O)CN1CCCc2ccccc21	54*	77*[fluorescence artefact?]	73	7	19	-1
CC(C)CNC(=O)O	·	·	·	·	0	·
C=CCc1c(C)nc(SC)nc1Nc1ccc(C)cc1	-4	-5	90	5	4	-2
Cc1nc(NCc2ccc3c(c2)OCO3)c2nnn(Cc3ccccc3)c2n1	27	63*[fluorescence artefact?]	154	3	3	-5
COc1ccc2nc(NC(=O)Cc3cccs3)sc2c1	22	15	67	13	4	2
Cc1cc(Nc2ccc(N=Nc3ccc(O)c4ncccc34)cc2)nc(C)n1	·	·	·	·	31	·
O=C(c1ccccc1F)N1CCN(S(=O)(=O)c2ccc(S(=O)(=O)N3CCCCC3)cc2)CC1	6	66*[fluorescence artefact?]	85	-2	6	-1
Cn1nc(-c2ccc(C(=O)Nc3cccc(Cl)c3)cc2)c2ccccc2c1=O	9	15	261*	-2	-112	0
O=C(NCc1ccco1)c1nn2c(C(F)(F)F)cc(-c3cccs3)nc2c1Br	44	59*	157	-27	0	-2
Cc1cccc(OCc2nnc(SCC(=O)Nc3ccc(C)c(Cl)c3)o2)c1	·	·	·	·	·	-2
O=c1[nH]c(=S)[nH]c(-c2ccccc2)c1Cc1c(O)ccc2ccccc12	·	·	·	·	8	·
Cc1cccc(C(=O)NNC(=O)c2ccccc2)c1	·	·	·	·	·	-2
CCC[C@H](Sc1nc(N)nc2nc[nH]c12)C(=O)O	·	·	·	·	7	·
Cc1cc(NC(=O)c2cncc(Br)c2)n(-c2ccccn2)n1	-5	8	294*	-31	-2	-4
CCC1SC2=NC(C)=C(C(=O)OC)C(c3cccs3)N2C1=O (centres undefined)	0	5	93	-11	-6	5.5*
SMILES	ERb SRC1 inh	ERa SRC1 inh	ERa SRC1 pot	MRP resist rev	Smad3 inh	MRP-1 activ
NNC(=O)CS(=O)(=O)Nc1ncccn1	·	·	·	·	42	·
Oc1ccc2ccccc2c1Cc1c(O)ccc2ccccc12	·	·	·	·	7	·
Cc1cccc(NC(=O)C2CCCN(c3nc(C)cc(C)n3)C2)c1 (centres undefined)	-1	8	118	5	11	-1
COc1ccc(C(=O)Nc2ccc(Cl)c(S(=O)(=O)Nc3ccccc3OC)c2)cc1	·	·	·	·	·	9.2*
CCOC(=O)C1=C(C)NC(=O)NC1c1c(O)ccc2ccccc12 (centres undefined)	4	-4	92	13	-2	-2
O=C(OCC(=O)N1CCCc2ccccc21)c1cncc(Br)c1	·	·	·	·	·	-1
O=C(CSCC(=O)NCc1ccco1)NCc1ccco1	5	5	84	5	-3	-3

Screening results: PubChem BioAssay, several laboratories
